# Measured values reported in PubChem BioAssay.
# Calls of active or inactive are those of the source.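 Rule for the calls, unless noted: active = normalized viability below 100% at a tested concentration; inactive = the rest.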 *1 amine or outer side, *2 acyl side, *3 side chain or, on linkers, in order; H or OH if unused. Where a SMILES comes first, the peptide text is derived from it. Bridges are numbered along the chain shown (N, C = ends). Roman numbers before positions name the chains, in order. [ ]: non-standard residue; d: D form. Hexamethylenediamine = C(CCCN[*:2])CCN[*:1]; Dip = N[C@H](C(=O)O)C(c1ccccc1)c1ccccc1; Chg = N[C@H](C(=O)O)C1CCCCC1; NMeA = CN[C@@H](C)C(=O)O
# Key:
# [1] = drug combination growth inhibition, ovarian cancer – cell-based, oncology-focused library, rucaparib conditional, profiling panel (AID 1508598); details: patient-derived ovarian cancer cells, CellTiter-Glo viability, 144 h, stronger effect = lower value
# [2] = liver-stage malaria parasite load reduction – cell-based, known kinase inhibitor set, luminescence, hepatoma host viability (AID 624392; call rule not given here;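 note: infected cells incubated roughly two days before readout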); details: Plasmodium liver stage in hepatoma cells, luciferase luminescence, concentration not given here; liver cell % of control: measured here: host liver cell viability; parasite % of control: stronger effect = lower value
# [3] = altered dexamethasone sensitivity, NF-kB reporter, cell-based, luciferase, IL-1B stimulus (AID 624486; call rule not given here;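 for percent of negative control (+Dex): 100% = mean signal of vehicle control wells on the plate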); details: IL-1B + dexamethasone, luminescence; percent of negative control (+Dex): actives lie on both sides, concentration not given here; z-score: measured here: IL-1B alone, no Dex
# [4] = C. elegans survival during P. aeruginosa infection – whole organism (AID 651566; call rule not given here;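 note: tested at 14 µM; sign flipped so higher z means a lower ratio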); details: C. elegans killed by P. aeruginosa, survival ratio
# [5] = pro-inflammatory signaling induction in mouse macrophages – cell-based, murine, luminescence (AID 652131; call rule not given here); details: murine macrophage pro-inflammatory reporter, stronger effect = higher value
# [6] = MELAS cybrid and Rieske KO viability enhancers – cell-based, MELAS cybrids, Rieske KO mouse fibroblasts, CellTiter-Glo, primary screen (AID 1508586;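 active = mean z-score across replicates of 1.96 or higher in either the MELAS or the Rieske mutant cell line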;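 note: z relative to plate mean and SD of compound and empty wells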); details: low glucose
# [7] = at 5 µM, OCI-P5x cells, with rucaparib 20 µM, 100% = cells with rucaparib alone
# [8] = at 5 µM, OCI-P5x cells, without rucaparib
# [9] = at 0.000305 µM, OCI-C5x cells, with rucaparib 10 µM, 100% = cells with rucaparib alone
# [10] = at 0.000305 µM, OCI-C5x cells, without rucaparib
# [11] = at 0.000305 µM, OCI-P5x cells, with rucaparib 20 µM, 100% = cells with rucaparib alone
# [12] = at 0.000305 µM, OCI-P5x cells, without rucaparib
# [13] = at 0.00122 µM, OCI-C5x cells, with rucaparib 10 µM, 100% = cells with rucaparib alone
# [14] = at 0.00122 µM, OCI-C5x cells, without rucaparib
# [15] = at 0.00122 µM, OCI-P5x cells, with rucaparib 20 µM, 100% = cells with rucaparib alone
# [16] = at 0.00122 µM, OCI-P5x cells, without rucaparib
# [17] = at 0.00488 µM, OCI-C5x cells, with rucaparib 10 µM, 100% = cells with rucaparib alone
# [18] = at 0.00488 µM, OCI-C5x cells, without rucaparib
# [19] = at 0.00488 µM, OCI-P5x cells, with rucaparib 20 µM, 100% = cells with rucaparib alone
# [20] = at 0.00488 µM, OCI-P5x cells, without rucaparib
# [21] = at 0.0195 µM, OCI-C5x cells, with rucaparib 10 µM, 100% = cells with rucaparib alone
# [22] = at 0.0195 µM, OCI-C5x cells, without rucaparib
# [23] = at 0.0195 µM, OCI-P5x cells, with rucaparib 20 µM, 100% = cells with rucaparib alone
# [24] = at 0.0195 µM, OCI-P5x cells, without rucaparib
# [25] = at 0.0781 µM, OCI-C5x cells, with rucaparib 10 µM, 100% = cells with rucaparib alone
# [26] = at 0.0781 µM, OCI-C5x cells, without rucaparib
# [27] = at 0.0781 µM, OCI-P5x cells, with rucaparib 20 µM, 100% = cells with rucaparib alone
# [28] = at 0.0781 µM, OCI-P5x cells, without rucaparib
# [29] = at 0.313 µM, OCI-C5x cells, with rucaparib 10 µM, 100% = cells with rucaparib alone
# [30] = at 0.313 µM, OCI-C5x cells, without rucaparib
# [31] = at 0.313 µM, OCI-P5x cells, with rucaparib 20 µM, 100% = cells with rucaparib alone
# [32] = at 0.313 µM, OCI-P5x cells, without rucaparib
# [33] = at 1.25 µM, OCI-C5x cells, with rucaparib 10 µM, 100% = cells with rucaparib alone
# [34] = at 1.25 µM, OCI-C5x cells, without rucaparib
# [35] = at 1.25 µM, OCI-P5x cells, with rucaparib 20 µM, 100% = cells with rucaparib alone
# [36] = at 1.25 µM, OCI-P5x cells, without rucaparib
# [37] = at 5 µM, OCI-C5x cells, with rucaparib 10 µM, 100% = cells with rucaparib alone
# [38] = at 5 µM, OCI-C5x cells, without rucaparib
smiles,measurement,setting,value
N[C@@H]1CCCN(c2c(/C=C3\SC(=O)NC3=O)cccc2-c2ccccc2)C1,viability,[1]; [7],74.6% (active)
same,viability,[1]; [8],97.5% (active)
CS(=O)(=O)CCNCc1coc(-c2ccc3ncnc(Nc4ccc(OCc5ccccc5)cc4)c3c2)c1,liver cell % of control,[2],87.7%
same,parasite % of control,[2],176% (inactive)
same,percent of negative control (+Dex),[3],90% (inactive)
same,z-score,[3],-0.13
same,z-score,[4],-0.225 (inactive)
same,z-score,[5],2.75 (inactive)
same,z-score,"[6]; MELAS cybrid survival, CellTiter-Glo 48 h, stronger effect = higher value",-0.812 (inactive)
same,z-score,"[6]; Rieske KO mouse fibroblast survival, CellTiter-Glo 72 h",-0.493
C[C@]12CC[C@H]3c4ccc(O)cc4CC[C@H]3[C@@H]1CC[C@H]2O,viability,[1]; [9],95.7% (active)
same,viability,[1]; [10],130% (inactive)
same,viability,[1]; [11],103% (inactive)
same,viability,[1]; [12],110% (inactive)
same,viability,[1]; [13],105% (inactive)
same,viability,[1]; [14],111% (inactive)
same,viability,[1]; [15],101% (inactive)
same,viability,[1]; [16],116% (inactive)
same,viability,[1]; [17],109% (inactive)
same,viability,[1]; [18],124% (inactive)
same,viability,[1]; [19],104% (inactive)
same,viability,[1]; [20],112% (inactive)
same,viability,[1]; [21],99.5% (active)
same,viability,[1]; [22],115% (inactive)
same,viability,[1]; [23],109% (inactive)
same,viability,[1]; [24],112% (inactive)
same,viability,[1]; [25],100% (inactive)
same,viability,[1]; [26],119% (inactive)
same,viability,[1]; [27],108% (inactive)
same,viability,[1]; [28],109% (inactive)
same,viability,[1]; [29],108% (inactive)
same,viability,[1]; [30],118% (inactive)
same,viability,[1]; [31],100% (inactive)
same,viability,[1]; [32],114% (inactive)
same,viability,[1]; [33],100% (inactive)
same,viability,[1]; [34],124% (inactive)
same,viability,[1]; [35],110% (inactive)
same,viability,[1]; [36],113% (inactive)
same,viability,[1]; [37],81% (active)
same,viability,[1]; [38],94.8% (active)
same,viability,[1]; [7],107% (inactive)
same,viability,[1]; [8],110% (inactive)
C[C@]12CCC(=O)C=C1CC[C@@H]1[C@H]2[C@H](O)C[C@@]2(C)[C@H]1CC[C@@]2(O)C(=O)CO,viability,[1]; [9],107% (inactive)
same,viability,[1]; [10],119% (inactive)
same,viability,[1]; [11],105% (inactive)
same,viability,[1]; [12],115% (inactive)
same,viability,[1]; [13],109% (inactive)
same,viability,[1]; [14],116% (inactive)
same,viability,[1]; [15],98.6% (active)
same,viability,[1]; [16],109% (inactive)
same,viability,[1]; [17],114% (inactive)
same,viability,[1]; [18],121% (inactive)
same,viability,[1]; [19],102% (inactive)
same,viability,[1]; [20],117% (inactive)
same,viability,[1]; [21],110% (inactive)
same,viability,[1]; [22],128% (inactive)
same,viability,[1]; [23],109% (inactive)
same,viability,[1]; [24],112% (inactive)
same,viability,[1]; [25],112% (inactive)
same,viability,[1]; [26],132% (inactive)
same,viability,[1]; [27],103% (inactive)
same,viability,[1]; [28],115% (inactive)
same,viability,[1]; [29],103% (inactive)
same,viability,[1]; [30],119% (inactive)
same,viability,[1]; [31],104% (inactive)
same,viability,[1]; [32],114% (inactive)
same,viability,[1]; [33],111% (inactive)
same,viability,[1]; [34],118% (inactive)
same,viability,[1]; [35],103% (inactive)
same,viability,[1]; [36],114% (inactive)
same,viability,[1]; [37],125% (inactive)
same,viability,[1]; [38],120% (inactive)
same,viability,[1]; [7],103% (inactive)
same,viability,[1]; [8],99.3% (active)
CN[C@@H](C)C(=O)N[C@H](C(=O)N1CCC[C@H]1C(=O)N[C@H](C(=O)NCCCCCCNC(=O)[C@@H](NC(=O)[C@@H]1CCCN1C(=O)[C@@H](NC(=O)[C@H](C)NC)C1CCCCC1)C(c1ccccc1)c1ccccc1)C(c1ccccc1)c1ccccc1)C1CCCCC1 (I: H-[NMeA][Chg]P[Dip] / II: H-[NMeA][Chg]P[Dip]; linker I:C-II:C via Hexamethylenediamine),viability,[1]; [9],121% (inactive)
same,viability,[1]; [10],115% (inactive)
same,viability,[1]; [11],85.6% (active)
same,viability,[1]; [12],93.2% (active)
same,viability,[1]; [13],119% (inactive)
same,viability,[1]; [14],106% (inactive)
same,viability,[1]; [15],95.3% (active)
same,viability,[1]; [16],94.9% (active)
same,viability,[1]; [17],129% (inactive)
same,viability,[1]; [18],111% (inactive)
same,viability,[1]; [19],83.7% (active)
same,viability,[1]; [20],94.7% (active)
same,viability,[1]; [21],115% (inactive)
same,viability,[1]; [22],108% (inactive)
same,viability,[1]; [23],81.4% (active)
same,viability,[1]; [24],99.5% (active)
same,viability,[1]; [25],110% (inactive)
same,viability,[1]; [26],112% (inactive)
same,viability,[1]; [27],39.3% (active)
same,viability,[1]; [28],85.3% (active)
same,viability,[1]; [29],114% (inactive)
same,viability,[1]; [30],116% (inactive)
same,viability,[1]; [31],19.6% (active)
same,viability,[1]; [32],54.1% (active)
same,viability,[1]; [33],96.9% (active)
same,viability,[1]; [34],105% (inactive)
same,viability,[1]; [35],13.6% (active)
same,viability,[1]; [36],21.5% (active)
same,viability,[1]; [37],89.4% (active)
same,viability,[1]; [38],120% (inactive)
same,viability,[1]; [7],0.911% (active)
same,viability,[1]; [8],7.49% (active)
CC(=O)[C@]1(O)Cc2c(O)c3c(c(O)c2[C@H](O[C@H]2C[C@H](N)[C@H](O)[C@H](C)O2)C1)C(=O)c1ccccc1C3=O,viability,[1]; [9],107% (inactive)
same,viability,[1]; [10],103% (inactive)
same,viability,[1]; [11],110% (inactive)
same,viability,[1]; [12],115% (inactive)
same,viability,[1]; [13],105% (inactive)
same,viability,[1]; [14],107% (inactive)
same,viability,[1]; [15],107% (inactive)
same,viability,[1]; [16],112% (inactive)
same,viability,[1]; [17],104% (inactive)
same,viability,[1]; [18],73.9% (active)
same,viability,[1]; [19],110% (inactive)
same,viability,[1]; [20],96.9% (active)
same,viability,[1]; [21],148% (inactive)
same,viability,[1]; [22],112% (inactive)
same,viability,[1]; [23],74% (active)
same,viability,[1]; [24],36.9% (active)
same,viability,[1]; [25],82.5% (active)
same,viability,[1]; [26],7.56% (active)
same,viability,[1]; [27],55.5% (active)
same,viability,[1]; [28],12.2% (active)
same,viability,[1]; [29],3.18% (active)
same,viability,[1]; [30],1.75% (active)
same,viability,[1]; [31],19% (active)
same,viability,[1]; [32],7.09% (active)
same,viability,[1]; [33],1.52% (active)
same,viability,[1]; [34],1.48% (active)
same,viability,[1]; [35],9.24% (active)
same,viability,[1]; [36],4.04% (active)
same,viability,[1]; [37],3.72% (active)
same,viability,[1]; [38],3.03% (active)
same,viability,[1]; [7],4.45% (active)
same,viability,[1]; [8],3.64% (active)
